Values quoted from earlier work in PubChem BioAssay AID977608.
The campaign covered roughly 4,300 compounds. About 4,300 (100%) were called active. No cut-off is given here; in the data, nearly all actives have IC50 up to about 1400 µM. So high a share suggests a set chosen from earlier hits. The list shows a part of the results. Positions of bridges follow the written chain, without caps; N, C: chain ends. Bridge positions count the residues as written; N and C are the ends. Non-standard residues stand in square brackets, D forms with d. Square brackets hold non-standard residues; d marks the D form. Residues, ends and D or L forms follow the SMILES beside them. Peptide text beside a SMILES is read from it. *: point of attachment. Phe(3,5-F2) = N[C@@H](Cc1cc(F)cc(F)c1)C(=O)O; Orn(CH(NH2)2) = NC(N)NCCC[C@H](N)C(=O)O; Pip(4S-Me) = C[C@H]1CCN[C@H](C(=O)O)C1; β3hR = N=C(N)NCCC[C@H](N)CC(=O)O; β3hE = N[C@@H](CCC(=O)O)CC(=O)O; β3hQ = NC(=O)CC[C@H](N)CC(=O)O; X1 = CC[C@H](C)C/C=C/C(=O)*; β3hD = NC(CC(=O)O)CC(=O)O; β3hA = C[C@H](N)CC(=O)O

Test: protein-ligand inhibition affinities from structures – PDB-derived complexes (AID 977608)

SMILES: CC[C@H](C)[C@H](NC(=O)C[C@H](CCC(=O)O)NC(=O)[C@H](CCC(=O)O)NC(=O)[C@H](C)N)C(=O)NCC(=O)N[C@@H](C)C(=O)N[C@@H](CCC(N)=O)CC(=O)N[C@@H](CC(C)C)C(=O)N[C@@H](CCCN=C(N)N)C(=O)N[C@@H](CCCN=C(N)N)CC(=O)N[C@@H](CCSC)C(=O)N[C@@H](C)C(=O)N[C@@H](CC(=O)O)C(=O)N[C@@H](CC(=O)O)CC(=O)N[C@@H](CC(C)C)C(=O)N[C@@H](CC(N)=O)C(=O)N[C@@H](C)CC(=O)N[C@@H](CCC(N)=O)C(=O)N[C@@H](Cc1ccc(O)cc1)C(=O)O (H-AE[β3hE]IGA[β3hQ]LR[β3hR]MAD[β3hD]LN[β3hA]QY-OH)
- IC50 (literature IC50, protein: fusion protein of mouse and human Mcl-1, PDB entry 4bpi): 0.67 µM (active)

SMILES: CC[C@H](C)[C@H](NC(=O)[C@H](C)N)C(=O)N[C@H](C)C(=O)N[C@@H](C)C(=O)N[C@@H](CCC(N)=O)CC(=O)N[C@@H](CC(C)C)C(=O)N[C@@H](CCCN=C(N)N)C(=O)N[C@@H](CCCN=C(N)N)CC(=O)N[C@@H](CCSC)C(=O)N[C@@H](C)C(=O)N[C@@H](CC(=O)O)C(=O)N[C@@H](CC(=O)O)CC(=O)N[C@@H](CC(C)C)C(=O)N[C@@H](CC(N)=O)C(=O)N[C@@H](C)CC(=O)N[C@@H](CCC(N)=O)C(=O)N[C@@H](Cc1ccc(O)cc1)C(=O)N[C@@H](CCC(=O)O)C(N)=O
- IC50 (literature IC50, protein: fusion protein of mouse and human Mcl-1, PDB entry 4bpj): 1 µM (active)

SMILES: Nc1ncc2c(n1)-c1c([nH]c3ccc(Br)cc13)CCC2
- IC50 (literature IC50, protein: Mitogen-activated protein kinase kinase kinase 14, PDB entry 4idt): 0.1 µM (active)

SMILES: N#CNC(=NCCCCCCOc1ccc(Cl)cc1)Nc1ccncc1
- IC50 (literature IC50, protein: Human Nicotinamide Phosphoribosyltransferase, PDB entry 4o12): 0.002 µM (active)

SMILES: CCOc1ccc(C(=O)Nc2ccc(F)c([C@@]3(C)NC(N)OCC3(F)F)c2)nc1 (stereo partly specified)
- IC50 (literature IC50, protein: BETA-SECRETASE 2, PDB entry 3zlq): 0.904 µM (active)
- IC50 (literature IC50, protein: Beta-secretase 1, PDB entry 4j0t): 0.184 µM (active)

SMILES: CCOP(=O)(COc1ccc(CCc2cnc3c(c2)C(=O)N(C)c2cccnc2N3CC)cc1)OCC
- IC50 (literature IC50, protein: Reverse transcriptase, PDB entry 4i7f): 0.1 µM (active)

SMILES: O=C(COc1ccccc1[P+](O)(O)O)Nc1cc(C(F)(F)F)ccc1Cl
- IC50 (literature IC50, protein: 14-3-3 protein sigma, PDB entry 4dhp): 36 µM (active)

SMILES: O=C(COc1ccccc1[P+](O)(O)O)Nc1cccc(Cl)c1Cl
- IC50 (literature IC50, protein: 14-3-3 protein sigma, PDB entry 4dhu): 5 µM (active)

SMILES: O=C(COc1ccccc1[P+](O)(O)O)Nc1ccccc1C(F)(F)F
- IC50 (literature IC50, protein: 14-3-3 protein sigma, PDB entry 3t0l): 30 µM (active)

SMILES: O=C(COc1ccccc1[P+](O)(O)O)Nc1ccccc1Cl
- IC50 (literature IC50, protein: 14-3-3 protein sigma, PDB entry 4dhr): 27 µM (active)

SMILES: N#Cc1c(F)cc(O)cc1SCCS(O)(O)O
- IC50 (literature IC50, protein: M-phase inducer phosphatase 2 CDC25B, PDB entry 4wh9): 1000 µM (active)

SMILES: COc1cc2cc(c1)NC(=O)/C(C)=C/CC[C@H](OC(N)=O)[C@@H](OC(N)=O)/C(C)=C/[C@H](C)[C@@H](OC)[C@@H](OC)COC2
- IC50 (literature IC50, protein: Heat shock protein HSP 90-alpha, PDB entry 4jql): 1 µM (active)

SMILES: CC[C@H](C)[C@@H]1NC(=O)[C@H](CC(=O)O)NC(=O)[C@@H](NC(=O)[C@H](CCC(=O)O)NC(=O)[C@H](CC(N)=O)NC(=O)CNC(=O)CN)CSSC[C@@H](C(=O)N[C@@H](Cc2ccccc2)C(=O)N[C@@H](CCC(=O)O)C(=O)N[C@@H](CCCNC(N)N)C(=O)N[C@@H](CC(C)C)C(=O)O)NC(=O)[C@H](CCC(=O)O)NC(=O)[C@H](Cc2c[nH]c3ccccc23)NC(=O)[C@H](CCC(=O)O)NC(=O)[C@H](Cc2c[nH]c3ccccc23)NC(=O)[C@H](CCSC)NC(=O)[C@H](CCCNC(N)N)NC(=O)[C@H](C)NC1=O (H-GGNECDIA[Orn(CH(NH2)2)]MWEWECFE[Orn(CH(NH2)2)]L-OH; disulfide 5-15)
- IC50 (literature IC50, protein: Vascular endothelial growth factor(VEGF), PDB entry 1kat): 1 µM (active)

SMILES: CSCC[C@H](NC(=O)[C@@H]1CSSC[C@H](NC(=O)[C@H](CC(N)=O)NC(=O)[C@@H](N)CCCNC(N)N)C(=O)N[C@@H](Cc2ccccc2)C(=O)N[C@@H](CCC(=O)O)C(=O)N[C@@H](CO)C(=O)N[C@@H](C(C)C)C(=O)N[C@@H](C)C(=O)N[C@@H](C)C(=O)N[C@@H](CC(C)C)C(=O)N[C@@H](CCCNC(N)N)C(=O)N[C@@H](CCCNC(N)N)C(=O)N1)C(=O)N[C@@H](Cc1ccc(O)cc1)C(=O)NCC(=O)O (H-[Orn(CH(NH2)2)]NCFESVAAL[Orn(CH(NH2)2)][Orn(CH(NH2)2)]CMYG-OH; disulfide 3-13)
- IC50 (literature IC50, protein: Insulin-like growth factor IB(IGF-I), PDB entry 1pmx): 7.2 µM (active)

SMILES: CC[C@@H]1C(=O)N(C)c2cnc(-n3ccnc3-c3ccccc3)nc2N1C1CC=CC1
- IC50 (literature IC50, protein: Serine/threonine-protein kinase PLK2 (C83S, V87T, A119S, A216S, C259A, C291S, L335T mutation), PDB entry 4i6f): 0.005 µM (active)

SMILES: CC[C@@H]1C(=O)N(C)c2cnc(-n3ccnc3-c3cscn3)nc2N1C1CCCC1
- IC50 (literature IC50, protein: Serine/threonine-protein kinase PLK2 (C83S, V87T, A119S, A216S, C259A, C291S, L335T mutation), PDB entry 4i6h): 0.005 µM (active)

SMILES: CC[C@H](C)C/C=C/C(=O)N[C@@H](Cc1cc(F)cc(F)c1)C(=O)N[C@@H]1C(=O)N2CCC[C@H]2C(=O)N2CC[C@H](C)C[C@H]2C(=O)N[C@@H](C)C(=O)N2CCC[C@H]2C(=O)O[C@@H]1C (X1-[Phe(3,5-F2)]TP[Pip(4S-Me)]AP; ester 2-C)
- IC50 (literature IC50, protein: ATP-dependent Clp protease proteolytic subunit 1 ClpP1, PDB entry 4u0g): 5.1 µM (active)

SMILES: Oc1ccc(-n2ccnc2)cc1
- IC50 (literature IC50, protein: Polymerase PA, PDB entry 4m5r): 1000 µM (active)

SMILES: c1cc2nc(N[C@H]3CCCNC3)c3cc[nH]c3n2n1
- IC50 (literature IC50, protein: MAP kinase-activated protein kinase 2, PDB entry 3wi6): 4.7 µM (active)

SMILES: O=C(O)c1ccc2occc2c1
- IC50 (literature IC50, protein: Dengue virus 3 non-structural protein 5, PDB entry 4ctj): 3120 µM (active)

SMILES: N[C@@H](CCNC(=O)N1CCn2c(ccc2C(F)(F)F)C1)Cc1cc(F)c(F)cc1F
- IC50 (literature IC50, protein: Dipeptidyl peptidase 4, DPP4, PDB entry 4j3j): 0.031 µM (active)

SMILES: COc1ccc(Cl)cc1NCC(=O)NC1CCC(n2c(=O)[nH]c3ccccc32)CC1 (stereo unspecified)
- IC50 (literature IC50, protein: Tankyrase-1, PDB entry 4k4e): 0.024 µM (active)

SMILES: COc1nc2c(cc1-c1c(C)noc1C)ncc1[nH]c(=O)n(-c3ccccc3OC(F)(F)F)c12
- IC50 (literature IC50, protein: BROMODOMAIN-CONTAINING PROTEIN 4, PDB entry 4bw4): 0.63 µM (active)

SMILES: C/C(=N\O)c1ccc(O)cc1O
- IC50 (literature IC50, protein: SERINE/THREONINE-PROTEIN KINASE CHK2, PDB entry 4bdb): 85.6 µM (active)

SMILES: COc1ccc(C[C@H](NC(=O)[C@H](C)NC(=O)CN2CCOCC2)C(=O)N[C@@H](CC2CCCCC2)[C@@H](O)[C@H](C)CO)cc1
- IC50 (literature IC50, protein: yCP, PDB entry 4qlq): 0.0066 µM (active)

SMILES: COc1ccc(C[C@H](NC(=O)[C@@H](C)NC(=O)CN2CCOCC2)C(=O)N[C@@H](CC2CCCCC2)[C@@H](O)[C@H](C)CO)cc1
- IC50 (literature IC50, protein: yCP, PDB entry 4qls): 0.036 µM (active)

SMILES: O=C(COc1ccccc1[P+](O)(O)O)NC1CCCCC1
- IC50 (literature IC50, protein: 14-3-3 protein sigma, PDB entry 4dht): 15 µM (active)

SMILES: O=C(COc1ccccc1[P+](O)(O)O)NC1CCCC1
- IC50 (literature IC50, protein: 14-3-3 protein sigma, PDB entry 4dhn): 128 µM (active)

SMILES: O=C(CS)NCCCCCC(=O)Nc1ccccc1
- IC50 (literature IC50, protein: Schistosoma mansoni histone deacetylase 8, HDAC8, PDB entry 4cqf): 50 µM (active)

SMILES: C[C@@H](O)[C@H](NC(=O)Cc1cc(Cl)cc(Cl)c1)C(=O)NCC(=O)NCC=N
- IC50 (literature IC50, protein: Protease AVP8, PDB entry 4piq): 0.08 µM (active)
